In PubChem BioAssay one finds composite z-score data, which are given here for 36 compounds.

Sequence of Follistatin (Homo sapiens) (P19883 whole entry, looked up): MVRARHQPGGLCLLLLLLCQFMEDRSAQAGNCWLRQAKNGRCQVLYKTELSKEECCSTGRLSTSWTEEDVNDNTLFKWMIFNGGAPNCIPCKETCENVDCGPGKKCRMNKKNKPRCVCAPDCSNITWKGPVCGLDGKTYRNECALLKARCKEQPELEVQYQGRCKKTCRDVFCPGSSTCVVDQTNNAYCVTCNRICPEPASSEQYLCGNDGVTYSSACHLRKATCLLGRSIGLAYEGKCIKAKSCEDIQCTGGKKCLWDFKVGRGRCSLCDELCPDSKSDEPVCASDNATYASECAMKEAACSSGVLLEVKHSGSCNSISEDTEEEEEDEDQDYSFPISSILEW

The experiment concerns the target Follistatin (Homo sapiens) (UniProt P19883). Briefly: FST protein binding to printed compounds – biochemical, small-molecule microarray, 635/667 nm fluorescence, primary screen (AID 1132). The following applies: 635 nm fluorescence, higher = more signal.
`CCOC(=O)C1=NO[C@@]2(C=C(Br)C3(OCCCO3)[C@H]3O[C@H]32)C1` came in with a composite z-score of 1.43. The same measure for `C#CCCCON=C1C[C@@H](O)[C@@H](O)[C@@H]2[C@@H]3C(=O)N(C(C)(C)C)C(=O)[C@@H]3CC[C@H]12`: -0.861; for `CO[C@@H]1COC(=O)[C@@H](C)COC(=O)[C@@H](C)NC(=O)CC=C[C@@H]1C`: 0.679. In turn, `COC(=O)CC=C[C@@H](C)[C@@H](C=NO[C@H](C)c1cn([C@H](CO)Cc2ccccc2)nn1)NS(=O)(=O)c1ccc(C)cc1` returned a composite z-score of 0.268. In the case of `O=C(C=Cc1ccc2c(c1)OCO2)c1ccc(F)cc1`, the composite z-score came to 0.853. In turn, `CCOC(=O)[C@H](CC(C)C)NC(=O)CCC1CC(OC(=O)NCc2cccc3ccccc23)CC2(CCCC(COC(=O)NCCOC)O2)O1` (stereo partly specified) came in with a composite z-score of 0.602. `C[C@@H]1C=CCC(=O)OC[C@H]2O[C@@H](C=C[C@@H]2O)[C@H](C)C=CCC(=O)OC1` gave a composite z-score of 1.56. For `CCOC(=O)[C@H](CC(C)C)NC(=O)CCC1CC(OC(=O)NCc2cccc3ccccc23)CC2(CCCC(COC(=O)NCCCN3CCCC3=O)O2)O1` (stereo partly specified) the value was 0.745. The same measure for `CSCC[C@@H]1NC(=O)CC=C[C@@H](C)COC(=O)[C@@H](C)COC1=O`: 0.556. The same measure for `COc1ccc(O[C@H]2C=C[C@@H](c3ccccc3)O[C@@H]2CON=C(C)CCN2CCc3nc(-c4ccccc4)c(-c4ccccc4)cc3C2)cc1`: 0.477; for `C=COC[C@@H]1CN2[C@@H](CC[C@@H](C)[C@@H]2c2ccc(Br)cc2)C(=O)O1`: 0.0793; for `COC(=O)CC=C[C@@H](C)[C@@H](C=NOCC[C@@H]1C=C[C@H](OC(C)=O)[C@@H](COC(C)=O)O1)NS(=O)(=O)c1ccc(C)cc1`: 0.273. In turn, `CCc1cc2c(nc1CC)CCN(CCC(C)=NOC[C@H]1O[C@H](c3ccccc3)C=C[C@@H]1Oc1ccc(OC)cc1)C2` yielded a composite z-score of 0.209. `CC(C)CON=C1C[C@@H](O)[C@@H](O)[C@@H]2[C@@H]3C(=O)N(C4CCCCC4)C(=O)[C@@H]3CC[C@@H]12`: the composite z-score was determined as 0.0116. Compound `CCN1C(=O)[C@H]2[C@H]3[C@H](O)[C@H](O)CC(=O)[C@@H]3CC[C@H]2C1=O` gave a composite z-score of 0.468. The same measure for `COC(=O)C1=C(C)N(Cc2ccccc2)[C@]23O[C@](C(=O)OC)(C(=O)N2[C@@H]1c1ccccc1)C(C(=O)OC)=C3C(=O)OC`: 0.732; for `CC(C)=NO[C@H](C)c1cn([C@H](CO)Cc2ccccc2)nn1`: 0.139.

Consider `CON=Cc1ccc(C(=O)N2[C@H](c3ccc(C)cc3)[C@@H](C)CC[C@H]2C(=O)OC)cc1`, for which the composite z-score is 0.419. In turn, `CCN1C(=O)[C@@H]2[C@H]3C(=CC[C@@H]2C1=O)C1(OCCCO1)[C@H]1O[C@H]1[C@H]3O` gave a composite z-score of 1.12. Turning to `O=C(NN=C1C[C@@H](O)[C@@H](O)[C@@H]2[C@@H]3C(=O)N(C[C@@H]4CCCO4)C(=O)[C@@H]3CC[C@@H]12)OCc1ccccc1`, the composite z-score worked out at 0.5.

`CC(CCN1CCc2nc(-c3ccccc3)c(-c3ccccc3)cc2C1)=NOC[C@@H](O)COCc1ccco1` gave a composite z-score of 1.15. `O=C1[C@H]2[C@H]3[C@H](O)[C@H](O)CC(=NO[C@@H]4O[C@H](CO)[C@@H](O)[C@H](O)[C@H]4O)[C@H]3CC[C@H]2C(=O)N1c1cccc(Oc2ccccc2)c1` gave a composite z-score of 0.423. The compound `O=C1C[C@@H](O)[C@@H](O)[C@@H]2[C@@H]3C(=O)N(Cc4ccc5c(c4)OCO5)C(=O)[C@@H]3CC[C@H]12` gave a composite z-score of 0.243. The same measure for `COC(=O)[C@@H]1CC[C@@H](C)[C@H](c2ccc(Br)cc2)N1`: -0.177; for `CCOC(=O)[C@H](CC(C)C)NC(=O)CCC1CC(OC(=O)NCCc2ccc(F)cc2)CC2(CCCC(COC(=O)NCC(c3ccccc3)c3ccccc3)O2)O1` (stereo partly specified): 0.678. Take `COC(=O)[C@H](C)NC(=O)CCC1CC(OC(=O)NCc2ccc3c(c2)OCO3)CC2(CCCC(COC(=O)NCc3cccc(C(F)(F)F)c3)O2)O1` (stereo partly specified): the composite z-score turned out to be 0.792. For `CC(C)=CCCC(C)=CCON=C1C[C@@H](O)[C@@H](O)[C@@H]2[C@@H]3C(=O)N(C(C)(C)C)C(=O)[C@@H]3CC[C@@H]12` the value was 0.307; for `Cc1ccc(S(=O)(=O)NC(CCc2ccccc2)CC(=O)C(C)(C)C)cc1` (stereo unspecified), 0.615; for `C#CCCCON=C1C[C@@H](O)[C@@H](O)[C@@H]2[C@@H]3C(=O)N(c4ccc(F)cc4F)C(=O)[C@@H]3CC[C@H]12`, 0.424. Take `COC(=O)[C@H](C)NC(=O)CCC1CC(OC(=O)NCc2ccc3c(c2)OCO3)CC2(CCCC(COC(=O)NCCc3ccccc3OC)O2)O1` (stereo partly specified): the composite z-score is -0.0381. As for `CCCCC#C[C@@H]1C=C[C@H](Oc2ccc(C(=O)OC)cc2)[C@@H](COC(=O)OCC)O1`, the composite z-score was 0.974. For `CO[C@@H]1C=CCC(=O)N2CCC[C@H]2C(=O)OC[C@@H](C)C(=O)OC[C@H]1C`, the composite z-score came to 1.34. Turning to `COC(=O)CC=C[C@@H](C)[C@H](OCc1cccc(-c2ccccc2)c1)C1CCCCC1`, the composite z-score is 0.768.

`O=C1C2=CC[C@H]3C(=O)N(c4cccc(Oc5ccccc5)c4)C(=O)[C@H]3[C@H]2[C@H](O)[C@@H]2O[C@H]12` registered a composite z-score of 0.916. For `COC(=O)CC=C[C@@H](C)[C@@H](C=NO[C@@H](C)c1cc(-c2c(C)cc(C)cc2C)no1)NS(=O)(=O)c1ccc(C)cc1` the value was -1.58; for `CCOC(=O)[C@H](CC(C)C)NC(=O)CCC1CC(OC(=O)NCCc2ccc(F)cc2)CC2(CCCC(COC(=O)NCC3CCCCC3)O2)O1` (stereo partly specified), 0.51.
